High-throughput results from PubChem.
CYP2C19 inh: human CYP2C19 inhibition; P33261; CYP2C19 Supersomes, luciferin-H EGE luminescence, 30 min; inhibition, % at 5 µM; actives 21% (n = 96,000); AID 778;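 active means CYP2C19 inhibition above a set limit at 5 µM in the primary screen, cut at about 50% in these data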;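 further: plate controls were negative control wells for no effect and 2.5 mM tranylcypromine positive control for full effect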
CYP2C19 act: cytochrome P450 2C19 (human) activation. P33261. recombinant CYP2C19, luciferin-H EGE luminescence; stronger effect = higher value; 0 = fully inhibited enzyme, 1 = untreated enzyme. activation factor at 5 µM. 96,000 tested, under 10 active. AID 1025;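 active means activation factor of at least 2 at 5 µM in the primary screen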;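 further: 0 = wells with 2.5 mM tranylcypromine and 1 = vehicle-only wells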
CYP2C9 act: activators of human CYP2C9. P11712. recombinant CYP2C9, luciferin-H conversion, luminescence; stronger effect = higher value; factor 1 = untreated enzyme, 0 = blocked. activation factor at 5 µM. actives 1.4% (n = 96,000);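 active means activation factor of 2 or more for CYP2C9 at a 5 µM dose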;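 further: 0 = sulfaphenazole-blocked wells and 1 = vehicle-only wells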
Target sequence (P11712 whole entry, looked up): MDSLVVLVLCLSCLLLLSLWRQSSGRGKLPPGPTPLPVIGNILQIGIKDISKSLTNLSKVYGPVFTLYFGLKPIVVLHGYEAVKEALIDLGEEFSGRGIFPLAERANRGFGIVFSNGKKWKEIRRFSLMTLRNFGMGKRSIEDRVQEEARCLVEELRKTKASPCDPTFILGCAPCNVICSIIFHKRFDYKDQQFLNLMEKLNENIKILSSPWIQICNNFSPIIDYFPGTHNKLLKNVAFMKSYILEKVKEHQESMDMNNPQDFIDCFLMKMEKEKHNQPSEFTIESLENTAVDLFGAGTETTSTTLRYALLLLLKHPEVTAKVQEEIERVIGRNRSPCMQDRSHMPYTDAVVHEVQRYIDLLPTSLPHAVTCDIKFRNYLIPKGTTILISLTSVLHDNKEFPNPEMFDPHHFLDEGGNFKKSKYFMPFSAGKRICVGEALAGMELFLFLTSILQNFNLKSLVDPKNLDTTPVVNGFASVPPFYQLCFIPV
hDAT+cocaine: modulates human dopamine transporter uptake under cocaine; B-score at 10 µM; actives 1.3% (n = 110,000); LLC-PK1 hDAT cells, [14C]-dopamine uptake with cocaine IC80; actives deviate in either direction;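 active means Z score or B-score, a plate-position-corrected score, falls beyond the plate's 99.7% confidence bounds, in either direction; inactive means both scores lie inside the 99.7% bounds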;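 further: scored against the spread of the other compound wells on the same plate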
D1 allo mod: D1 dopamine receptor (human) allosteric modulation; P21728; HEK293 D1, CRE-luciferase, dopamine EC30 potentiation; actives deviate in either direction; B-score at 10 µM; actives 5.9% (n = 58,000); AID 641;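 active means luminescence count or its row- and column-corrected plate score outside the 99.7% band of the plate's sample wells, on either side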
CYP2C9 inh: blocks human cytochrome P450 2C9; P11712; CYP2C9 Supersomes, luciferin-H conversion, luminescence; inhibition, % at 5 µM; actives 20% (n = 96,000);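 active means blocking of liver enzyme CYP2C9 beyond about 50% at 5 µM, limit read from the data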
* = called active by the depositor. A selection: hits, their analogues and other compounds. The true share with any hit is near 28%.

Screening CSc1nnc(-c2sccc2OCc2ccc(C)cc2)n1C returned CYP2C19 inh 17.3, CYP2C19 act 0.8, CYP2C9 act 0.9, hDAT+cocaine -0.00909 and CYP2C9 inh 13.1.
COCCn1c(SC)nnc1-c1c[nH]c2ccccc12 was read as CYP2C19 inh 52.4*, CYP2C19 act 0.5, CYP2C9 act 0.9, hDAT+cocaine 1.19, D1 allo mod 2.83 and CYP2C9 inh 8.4.
Screening N#C/C(=C/c1ccc(N2CCCC2)c([N+](=O)[O-])c1)c1nc2ccccc2[nH]1 returned CYP2C19 inh 73.0*, CYP2C19 act 0.3, CYP2C9 act 0.4, hDAT+cocaine -0.473 and CYP2C9 inh 58.1*.
CCOC(=O)c1c(NC(=O)CSc2nnc(-c3ccccc3)o2)sc(C(C)=O)c1C was read as CYP2C19 inh 38.5, CYP2C19 act 0.6, CYP2C9 act 0.2, hDAT+cocaine 0 and CYP2C9 inh 75.3*.
For O=C(Cn1cnc2ccccc2c1=O)NCCC(=O)Nc1ccc2c(c1)OCCO2 the results were CYP2C19 inh 14.1, CYP2C19 act 0.9, CYP2C9 act 0.5, hDAT+cocaine -0.519, D1 allo mod -0.505 and CYP2C9 inh 51.4*.
Screening CCOC(=O)c1sc(N)c(C#N)c1CSc1nc2ccc(C)cc2[nH]1 returned CYP2C19 inh 77.3*, CYP2C19 act 0.2, CYP2C9 act 0.2, hDAT+cocaine 0.314 and CYP2C9 inh 76.2*.
For Cc1nc(C)n(CC(O)COc2ccc3ccccc3c2)n1 (configuration not stated) the results were CYP2C19 inh 69.5*, CYP2C19 act 0.3, CYP2C9 act 1, hDAT+cocaine 0.0763, D1 allo mod 1.76 and CYP2C9 inh -0.9.
CCc1nnc(NC(=O)CSc2ncnc3c2oc2ccccc23)s1 was read as CYP2C19 inh 25.4, CYP2C19 act 0.7, CYP2C9 act 0.2, hDAT+cocaine -1.1, D1 allo mod -0.0138 and CYP2C9 inh 76.7*.
For COc1ccc(F)cc1S(=O)(=O)Nc1ccc(C)cc1 the results were CYP2C19 inh 40.4, CYP2C19 act 0.6, CYP2C9 act 0.4, hDAT+cocaine -0.101, D1 allo mod -0.462 and CYP2C9 inh 56.9*.
`Cc1ccccc1OCC(=O)Nc1ccccc1N1CCCCC1` gave CYP2C19 inh 16.6, CYP2C19 act 0.8, CYP2C9 act 1, hDAT+cocaine -1.06, D1 allo mod 1.19 and CYP2C9 inh 4.4.
Screening CCCc1nc2ccccc2c(=O)n1/N=C/c1ccccc1O returned CYP2C19 inh 61.9*, CYP2C19 act 0.4, CYP2C9 act 0.1, hDAT+cocaine 0.385 and CYP2C9 inh 86.3*.
COC(=O)[C@@H]1C[C@@]2(O)[C@H](O)[C@H](O)[C@H](O)C[C@H]2N1CC1CC1 was read as hDAT+cocaine -0.461.
Screening Nc1nnc(Cc2ccc(Cl)cc2)s1 returned CYP2C19 inh 14.1, CYP2C19 act 0.9, CYP2C9 act 1, hDAT+cocaine 0.564, D1 allo mod 0.0995 and CYP2C9 inh -1.5.
Screening O=S(=O)(NCCc1csc(-c2cccnc2)n1)c1ccc2c(c1)OCCO2 returned CYP2C19 inh 51.3*, CYP2C19 act 0.5, CYP2C9 act 0.7, hDAT+cocaine 0.179 and CYP2C9 inh 29.5.
Cn1cc(CC(=O)N2CCN(c3ccccc3F)CC2)c2ccccc21 was read as CYP2C19 inh 99.6*, CYP2C19 act 0, CYP2C9 act 1.6, hDAT+cocaine -0.528 and CYP2C9 inh -64.6.
Screening Cc1ccc(Nc2nc(=O)c3cccnc3s2)cc1 returned CYP2C19 inh 93.9*, CYP2C19 act 0.1, CYP2C9 act 0.2, hDAT+cocaine -1.17, D1 allo mod 0.296 and CYP2C9 inh 81.6*.
For COc1cc(C(=O)OC(C)C(=O)Nc2ccc3c(c2)OCO3)ccc1OCc1c(C)noc1C (configuration not stated) the results were CYP2C19 inh 11.0, CYP2C19 act 0.9, CYP2C9 act 1, hDAT+cocaine 0.141 and CYP2C9 inh 4.3.
`COc1ccc(NC(=O)CSc2nnc(Cc3cccn3C)n2-c2ccc(OC)cc2)cc1` gave CYP2C19 inh 39.8, CYP2C19 act 0.6, CYP2C9 act 0.4, hDAT+cocaine -0.0233, D1 allo mod 0.587 and CYP2C9 inh 59.0*.
Screening CC(C)c1ccc(N2CCN(C(=O)c3ccccc3NC(=O)/C=C\C(=O)O)CC2)cc1 returned CYP2C19 inh -4.8, CYP2C19 act 1, CYP2C9 act 1, hDAT+cocaine 0.17 and CYP2C9 inh 1.3.
For Cc1ccc(C)n1NC(=O)c1ccccc1O the results were CYP2C19 inh 19.0, CYP2C19 act 0.8, CYP2C9 act 0.6, hDAT+cocaine -0.00479 and CYP2C9 inh 44.7.
For CC(C)(C)C1CCc2onc(C(=O)NC3CCCC3)c2C1 (configuration not stated) the results were CYP2C19 inh 20.7, CYP2C19 act 0.8, CYP2C9 act 0.9, hDAT+cocaine -0.479, D1 allo mod 1.4 and CYP2C9 inh 10.8.
Screening COc1ccc(CCNC(=O)c2ccc(CS(=O)(=O)c3ccc(C)cc3)o2)cc1OC returned CYP2C19 inh 17.8, CYP2C19 act 0.8, CYP2C9 act 0.2, hDAT+cocaine -0.184 and CYP2C9 inh 83.2*.
For CCN(CC)CCCNC(=O)c1cn(CCOC)c(=O)c2c1c1ccccc1n2C the results were CYP2C19 inh 1.3, CYP2C19 act 1, CYP2C9 act 1, hDAT+cocaine 0.815, D1 allo mod -0.0151 and CYP2C9 inh 4.2.
CC1(C)Cc2c(sc3nc(SCC#N)n(C4CCCCC4)c(=O)c23)CO1 was read as D1 allo mod 25.7*.
Cc1noc(NS(=O)(=O)c2ccc(N3C(=O)c4ccccc4C3=O)cc2)c1C was read as CYP2C19 inh -3.8, CYP2C19 act 1, CYP2C9 act 0.8, hDAT+cocaine 0.274, D1 allo mod 1.88 and CYP2C9 inh 16.5.
Screening Cc1ccc2nc(/C(C#N)=C\c3ccc(N4CCCCC4)c([N+](=O)[O-])c3)[nH]c2c1 returned CYP2C19 inh 55.7*, CYP2C19 act 0.4, CYP2C9 act 0.4, hDAT+cocaine 0.22 and CYP2C9 inh 59.1*.
COCCNC(=O)c1cn(C)c2ccc(S(=O)(=O)N(C)C3CCCCC3)cc2c1=O was read as CYP2C19 inh 8.4, CYP2C19 act 0.9, CYP2C9 act 0.7, hDAT+cocaine 0.627, D1 allo mod 0.0298 and CYP2C9 inh 32.4.
`COc1ccc(S(=O)(=O)N2CCOC2CNC(=O)C(=O)NCCc2c[nH]c3ccccc23)cc1C` (configuration not stated) gave hDAT+cocaine 0.719.
Screening Cc1cccn2c(=O)c3cc(C(=O)NCCCn4ccnc4)n(C)c3nc12 returned CYP2C19 inh 32.4, CYP2C19 act 0.7, CYP2C9 act 0.4, D1 allo mod -0.407 and CYP2C9 inh 60.5*.
